# From PubChem BioAssay
# Entries with a potency or affinity are not part of this list. Records with an inconclusive call do not appear. A number with no mark means an inactive call. Active and inactive are the calls of the source.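 The calls were made as follows, unless noted: active = a dose-response fit showing signal loss, with half-maximal concentration no higher than twice the top tested dose; inconclusive = flat fit between 30% and 70% signal loss, or poor fit; inactive = the rest.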
# Columns and labels:
# [1] = inducers of Cryptococcus neoformans cell lysis, dose response, AK release luminescence, cherry-picks (AID 687000;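 active = fitted dose curve reaches 40% lysis signal rise at or below the highest valid concentration tested for that sample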;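 also: luminescent detection of adenylate kinase leaking from lysed yeast; 0% = median neutral control signal and 100% = double that signal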)
# [2] = HepG2 cell cytotoxicity, dose response, cytotoxicity control, cherry-picks, set 2 (AID 687002)
# [3] = Cryptococcus neoformans growth inhibition, dose response, Alamar Blue, cherry-picks (AID 686998;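 active = falling signal with fitted half-maximal potency no higher than twice the top valid tested dose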)
# [4] = HeLa cell cytotoxicity, dose response, cytotoxicity control, ATP luminescence, cherry-pick samples (AID 687004;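 active = a fitted half-maximal concentration no higher than twice the top valid tested dose, with signal falling as cells die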;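 also: 0% = neutral control median and -100% = staurosporine 10 µM control median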)
# [5] = cytotoxicity in PAX8-dependent RMG-1 cells, dose response, cell-based, cherry-pick (AID 687029;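 active = signal drop whose fitted half-maximal concentration is at most twice the top valid dose, in every test run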;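 also: cells exposed to compound for 96 hours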)
# [6] = cytotoxicity in IOSE-T80 ovarian epithelial cells, dose response, selectivity assay for PAX8 inhibitor project, cell-based, cherry-pick (AID 687032;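 active = fitted half-maximal concentration for viability loss no higher than twice the top valid dose, in every repeat run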;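 also: cells exposed to compound for 96 h before reading; 0% = neutral control wells and -100% = 2 µM mitoxantrone kill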)
# [7] = inhibitors of CMV-promoter luciferase reporter, dose response, counter-screen for Pax8 inhibitor project, cell-based, HEK293, luminescence, dry powder (AID 743020;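 active = signal-lowering compounds whose fitted half-maximal concentration is at or below twice the top tested dose in every run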;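 also: HEK293 cells stably expressing the CMV luciferase reporter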)
# [8] = non-specific cell cytotoxicity, dose response, cytotoxicity control for PAX8 inhibitor project, plate reader, dry powder samples (AID 743021; call rule not given here)
# [9] = IGROV1 ovarian cancer cell cytotoxicity, dose response, PAX8 inhibitor project, plate reader, dry powder samples (AID 743043; call rule not given here;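 also: more negative means fewer viable cells or more cytotoxicity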)
# [10] = NIH:OVCAR-3 ovarian cancer cell cytotoxicity, dose response, PAX8 inhibitor project, plate reader, dry powder samples (AID 743044; call rule not given here); conditions: max activity: at 35 µM, stronger effect = lower value unless noted
# [11] = IOSE-T80 ovarian epithelial cell cytotoxicity, dose response, cytotoxicity control for PAX8 inhibitor project, plate reader, dry powder samples (AID 743045; call rule not given here;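 also: 0% = neutral control median and -100% = positive control median; more negative values mean more cell killing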)
# [12] = cytotoxicity in OVCAR8 ovarian cancer cells, dose response, PAX8 project, cell-based, plate reader, dry powder samples (AID 743197; call rule not given here)
smiles,measurement,setting,value
O=C(C1CCOCC1)N1C[C@H]2[C@@H](c3ccccc31)[C@@H](CO)N2Cc1ccccc1Cl,outcome,[1],inactive
same,outcome,[2],inactive
C/C=C/c1ccc([C@@H]2[C@H]3CN(C(=O)Nc4ccc(OC)cc4)CCCCN3[C@H]2CO)cc1,outcome,[1],inactive
same,outcome,[2],inactive
CC(C)NC(=O)Nc1ccc2c(c1)CC(=O)N([C@H](C)CO)C[C@H](C)[C@@H](CN(C)C(=O)Nc1ccc3c(c1)OCO3)O2,outcome,[1],inactive
same,outcome,[2],inactive
C(=Nn1cnnc1)c1ccc2c(c1)CCC2,outcome,[1],inactive
same,outcome,[2],inactive
Cc1ccc(N2CCN(C(CCc3ccccc3)C(=O)Nc3c(C)cccc3C)CC2)cc1 (centres undefined),outcome,[1],inactive
same,outcome,[2],inactive
C[C@H]1CN([C@@H](C)CO)C(=O)c2cc(-c3ccc(F)cc3)cnc2O[C@@H]1CN(C)CC1CCCCC1,outcome,[3],inactive
same,outcome,[2],inactive
same,outcome,[4],inactive
Cc1ccc(CSc2ncnc3c2cnn3-c2ccccc2)cc1,outcome,[1],inactive
same,outcome,[2],inactive
same,outcome,[4],inactive
CCCNC(=O)[C@H]1[C@H](CO)[C@H]2Cn3c(cccc3=O)[C@@H]1N2C(=O)Nc1cc(F)ccc1F,outcome,[1],inactive
same,outcome,[2],inactive
same,outcome,[4],inactive
Cc1cccc(NC(=S)NN(Cc2ccccc2)c2ccccc2)c1C,outcome,[1],inactive
same,outcome,[2],inactive
CC(NC1CCCC1)C(=O)Nc1ccccc1-c1ccccc1 (centres undefined),outcome,[1],inactive
same,outcome,[2],inactive
same,outcome,[4],inactive
Cc1ccc2cc(NC(=O)c3ccccc3)ccc2n1,outcome,[1],inactive
same,outcome,[2],inactive
C[C@@H]1CN([C@@H](C)CO)C(=O)Cc2cc(NS(=O)(=O)c3ccccc3)ccc2O[C@@H]1CN(C)Cc1ccc(Cl)c(Cl)c1,outcome,[1],inactive
same,outcome,[2],inactive
CN1CCN(CCCNC(=O)c2ccc(/C=C3\Oc4ccccc4N(Cc4ccccc4F)C3=O)cc2)CC1,outcome,[1],inactive
same,outcome,[2],inactive
Cc1ccc(NC(=S)Nc2ccc(Cl)c(Cl)c2)c(OC(F)F)c1,outcome,[1],inactive
same,outcome,[2],inactive
C[C@H]1CN([C@@H](C)CO)C(=O)Cc2cc(NC(=O)C3CC3)ccc2O[C@@H]1CN(C)C(=O)Nc1cccc2ccccc12,outcome,[1],inactive
same,outcome,[2],inactive
same,outcome,[4],inactive
C[C@H]1CN([C@@H](C)CO)S(=O)(=O)c2ccc(Br)cc2O[C@@H]1CN(C)C(=O)CCN1CCCCC1,outcome,[3],inactive
same,outcome,[2],inactive
same,outcome,[4],inactive
C[C@@H]1CN([C@H](C)CO)S(=O)(=O)c2ccc(-c3ccccc3)cc2O[C@H]1CN(C)C(=O)C1CCCCC1,outcome,[1],inactive
same,outcome,[2],inactive
COC(=O)C1=C(C)N(Cc2ccc(Br)cc2)C(=S)NC1c1cccc(Br)c1 (centres undefined),outcome,[1],inactive
same,outcome,[2],inactive
COc1ccc(NC(=S)NCc2ccc(Cl)cc2)c(OC)c1,outcome,[3],inactive
same,outcome,[2],inactive
same,outcome,[4],inactive
N#C[C@H]1[C@@H](c2ccc(C#CCC3CCCC3)cc2)[C@@H](CO)N1C(=O)c1ccccn1,outcome,[1],inactive
same,outcome,[2],inactive
COc1cccc(S(=O)(=O)Nc2ccc3c(c2)[C@H]2C[C@H](CC(=O)N(C)C)O[C@@H](CO)[C@H]2O3)c1,outcome,[3],inactive
same,outcome,[2],inactive
same,outcome,[4],inactive
COc1cccc(S(=O)(=O)N(C)C[C@@H]2OCc3ccccc3-c3ccccc3C(=O)N([C@@H](C)CO)C[C@@H]2C)c1,outcome,[3],inactive
same,outcome,[2],inactive
same,outcome,[4],inactive
same,outcome,[5],inactive
same,outcome,[6],inactive
same,outcome,[7],inactive
same,outcome,[8],inactive
same,outcome,[9],inactive
same,max activity,[10],"-40.1% [at 8 µM, stronger effect = lower value]"
same,outcome,[11],inactive
same,outcome,[12],inactive
CC(=O)c1sc(NC(=O)C2(F)C(F)(F)C(F)(F)C(F)(F)C(F)(F)C2(F)F)nc1C,outcome,[1],inactive
same,outcome,[2],inactive
CC(C)C#Cc1ccc([C@@H]2[C@H](CO)N3CCCCN(C(=O)c4ccc5c(c4)OCO5)C[C@@H]23)cc1,outcome,[3],inactive
same,outcome,[2],inactive
same,outcome,[4],inactive
O=C(CN(c1ccccc1)S(=O)(=O)c1ccccc1)Nc1ccc(F)cc1,outcome,[1],inactive
same,outcome,[2],inactive
same,outcome,[4],inactive
Cc1cccc(C)c1NC(=O)CN(C)C(=O)C1CCCCC1,outcome,[3],inactive
same,outcome,[2],inactive
same,outcome,[4],inactive
COCC(=O)NC[C@H]1N[C@H](CO)[C@H]1c1ccc(C2=CCCC2)cc1,outcome,[3],inactive
same,outcome,[2],inactive
same,outcome,[4],inactive
CC(C)CC#Cc1ccc2c(c1)O[C@H](CN(C)C(=O)C1CCC1)[C@@H](C)CN([C@@H](C)CO)S2(=O)=O,outcome,[1],inactive
same,outcome,[2],inactive
O=C(CN(c1ccccc1)S(=O)(=O)c1ccc(F)cc1)NC1CCCCCC1,outcome,[1],inactive
same,outcome,[2],inactive
same,outcome,[4],inactive
CCNC(=O)C[C@H]1CC[C@H](NC(=O)NC2CCCCC2)[C@@H](CO)O1,outcome,[3],inactive
same,outcome,[2],inactive
same,outcome,[4],inactive
CC(=O)c1sc(NC(=O)c2cc(-c3ccccc3)nn2-c2ccccc2)nc1C,outcome,[1],inactive
same,outcome,[2],inactive
CCOc1ccc(C(=O)NC(=S)Nc2ccccc2N2CCCCC2)cc1[N+](=O)[O-],outcome,[1],inactive
same,outcome,[2],inactive
same,outcome,[4],inactive
Cc1ccc(-n2ncc3c(SCC(N)=O)ncnc32)cc1C,outcome,[1],inactive
same,outcome,[2],inactive
C[C@@H]1CN([C@H](C)CO)C(=O)c2ccccc2-c2ccccc2CO[C@H]1CN(C)S(=O)(=O)c1cccc(C#N)c1,outcome,[1],inactive
same,outcome,[2],inactive
same,outcome,[4],inactive
CCC(=O)N1CCCC1(C)C(=O)Nc1ccc(C)c(C)c1 (centres undefined),outcome,[1],inactive
same,outcome,[2],inactive
same,outcome,[4],inactive
COc1ccc(C#Cc2ccc3c(c2)O[C@H](CN(C)C(C)=O)[C@@H](C)CN([C@@H](C)CO)S3(=O)=O)cc1,outcome,[1],inactive
same,outcome,[2],inactive
same,outcome,[4],inactive
COC(=O)C1=C(C)N(C)C(=S)N(C)C1c1ccc(OC)cc1 (centres undefined),outcome,[1],inactive
same,outcome,[2],inactive
same,outcome,[4],inactive
Cc1cccc(OCC(=O)NCc2ccccc2)c1,outcome,[1],inactive
same,outcome,[2],inactive
same,outcome,[4],inactive
C[C@@H]1CN([C@@H](C)CO)C(=O)c2cc(-c3cncnc3)cnc2O[C@H]1CN(C)C(=O)CN1CCOCC1,outcome,[1],inactive
same,outcome,[2],inactive
same,outcome,[4],inactive
O=C(Nc1ccc(N2CCOCC2)cc1N1CCOCC1)c1cccc([N+](=O)[O-])c1,outcome,[1],inactive
same,outcome,[2],inactive
same,outcome,[4],inactive
COc1ccc(CN(C)C[C@@H]2Oc3ccc(NC(=O)C4CC4)cc3C(=O)N([C@@H](C)CO)C[C@H]2C)cc1,outcome,[1],inactive
same,outcome,[2],inactive
same,outcome,[4],inactive
Cc1ccc(S(=O)(=O)N2CC[C@@H]3[C@H]2c2cc(-c4ccccc4F)ccc2N[C@@H]3CO)cc1,outcome,[1],inactive
same,outcome,[2],inactive
same,outcome,[4],inactive
C[C@H](CO)N1C[C@H](C)[C@H](CN(C)CC2CCCCC2)Oc2c(NS(C)(=O)=O)cccc2C1=O,outcome,[1],inactive
same,outcome,[2],inactive
same,outcome,[4],inactive
CNC[C@@H]1OCCCC[C@@H](C)Oc2ccc(NC(=O)NC(C)C)cc2C(=O)N([C@@H](C)CO)C[C@H]1C,outcome,[1],inactive
same,outcome,[2],inactive
same,outcome,[4],inactive
Fc1cccc(CCN2C(=S)NC[C@@H]2Cc2ccccc2)c1,outcome,[1],inactive
same,outcome,[2],inactive
same,outcome,[4],inactive
CC(=O)N[C@H]1CC[C@H](CCNC(=O)C2CCC2)O[C@@H]1CO,outcome,[1],inactive
same,outcome,[2],inactive
same,outcome,[4],inactive
CCN(C(=O)CSc1ncnc2c1cnn2-c1ccccc1)C1CCS(=O)(=O)C1 (centres undefined),outcome,[1],inactive
same,outcome,[2],inactive
same,outcome,[4],inactive
CN1c2ccc(-c3ccc(F)cc3)cc2[C@H]2[C@H](CCN2S(=O)(=O)c2cccc(F)c2)[C@H]1CO,outcome,[1],inactive
same,outcome,[2],inactive
same,"activity change, negative = cytotoxicity",[4],7.29% [at 6 µM]
Cc1ccccc1OCC(=O)NC(C)c1ccccc1 (centres undefined),outcome,[1],inactive
same,outcome,[2],inactive
same,outcome,[4],inactive
O=C(NC(=S)Nc1ccccc1N1CCOCC1)c1ccccc1F,outcome,[1],inactive
same,outcome,[2],inactive
same,outcome,[4],inactive
O=C(CSc1nc(CCC2CCCC2)nc2ccccc12)NCc1ccc2c(c1)OCO2,outcome,[1],inactive
same,outcome,[2],inactive
same,outcome,[4],inactive
CC(C)Oc1cccc(C(=O)NC(=S)Nc2ccccc2N2CCOCC2)c1,outcome,[1],inactive
same,outcome,[2],inactive
same,outcome,[4],inactive
CCN(CC)C(=O)CSc1ncnc2c1cnn2-c1ccccc1,outcome,[1],inactive
same,outcome,[2],inactive
same,outcome,[4],inactive
CC(C)C(=O)N1CCC1(C)C(=O)Nc1ccccc1C(C)(C)C (centres undefined),outcome,[1],inactive
same,outcome,[2],inactive
same,outcome,[4],inactive
O=C(NC[C@H]1[C@H](c2ccccc2)[C@H](CO)N1C(=O)Cc1cccnc1)C1CCC1,outcome,[1],inactive
same,outcome,[2],inactive
same,outcome,[4],inactive
O=C(C[C@H]1CC[C@H]2[C@@H](COC[C@H](O)CN2C(=O)Nc2ccc3c(c2)OCO3)O1)N1CCN(c2ccccc2)CC1,outcome,[1],inactive
same,outcome,[2],inactive
same,outcome,[4],inactive
O=C(Nc1ccc2ncccc2c1)c1ccccc1,outcome,[1],inactive
same,outcome,[2],inactive
same,outcome,[4],inactive
Cc1cccc(C)c1NC(=O)C1CCCN1C(=O)OC(C)(C)C (centres undefined),outcome,[1],inactive
same,outcome,[2],inactive
same,outcome,[4],inactive
Cc1noc(C)c1NC(=O)N(C)C[C@H]1Oc2ccc(NC(=O)C3CC3)cc2CC(=O)N([C@@H](C)CO)C[C@H]1C,outcome,[1],inactive
same,outcome,[2],inactive
same,outcome,[4],inactive
CCOC(=O)CSc1ncnc2c1cnn2-c1ccc(Cl)cc1,outcome,[1],inactive
same,outcome,[2],inactive
same,outcome,[4],inactive
CNC(=O)CN(c1ccccc1)S(=O)(=O)c1ccc(F)cc1,outcome,[1],inactive
same,outcome,[2],inactive
same,outcome,[4],inactive
